Data on eleven molecules can be found in PubChem BioAssay AID2202241 (National Center for Advancing Translational Sciences (NCATS), 2025).

The source made the active and inactive calls. No rule for the calls is given here. Square brackets hold non-standard residues; d marks the D form. Peptide text beside a SMILES is read from it. * marks the point of attachment. Dolaproine = CO[C@@H]([C@@H]1CCCN1)[C@@H](C)C(=O)O; Dil = CC[C@H](C)[C@H](NC)[C@@H](CC(=O)O)OC; NMe2Val = CC(C)[C@@H](C(=O)*)N(C)C; X1 = C[C@@H](N*)[C@@H](O)c1ccccc1; NMeV = CN[C@H](C(=O)O)C(C)C

The nature of the assay: Identification of antibody-drug conjugate (ADC) payloads which are substrates of ATP-binding cassette drug efflux transporters: cell line panel data. Particulars: 99 cancer cell line panel, CellTiter-Glo viability, 48 h; stronger effect = lower value. The text has this: Antibody-drug conjugates (ADCs) feature an antibody recognizing a specific protein joined to a potent toxic payload. Numerous antibody-drug conjugates have received FDA approval; however, clinical resistance arises. Resistance mechanisms include decreased expression or mutation of the antibody target, impaired payload release, or increased expression of ATP-binding cassette (ABC) efflux transporters associated with multidrug resistance. We therefore sought to characterize the activity of ADC payloads across a broad set of cancer cell lines. We performed a high-throughput screen with 27 common ADC payloads against a panel of 99 cell lines to assess sensitivity to various payloads. Duocarmycin DM and PNU-159682 were exquisitely toxic across the panel of cancer cell lines of varying origins. These findings highlight the potentially broad applicability of Duocarmycin DM and PNU-159682 as ADC payloads in future ADC development.
Compounds were sourced from Levena Biopharma (San Diego, CA), Selleck Chem (Houston, TX), ChemieTek (Indianapolis, IN), or Microsource Discovery Systems (Gaylordsville, CT). Cell line sources and culture conditions were as follows: CAL-27 (ATCC: CRL-2095) and Hs 766T (ATCC: HTB-134) were grown in DMEM media +10% FBS. RKO (ATCC: CRL-2577), A-427 (ATCC: […]), BT-20 (ATCC: HTB-19), Detroit562 (ATCC: CCL-138), HARA-B (Cytion: 300465), PA-1 (ATCC: CRL-1572), TCCSUP (ATCC: […]), UM-UC-3 (ATCC: CRL-1749), and WI-38 (ATCC: CCL-75) were grown in EMEM media +10% FBS. AGS (ATCC: CRL-1739) was grown in F12K media +10% FBS. JJN-3 (DSMZ: ACC 541) was grown in IMDM media +20% FBS. 769-P (ATCC: CRL-1933), 786-O (ATCC: CRL-1932), A-375 (ATCC: CRL-1619), A-431 (ATCC: CRL-1555), A-549 (ATCC: CCL-185), A2780 (Cytion: 300491), ACHN (ATCC: CRL-1611), BT-474 (ATCC: HTB-20), BT-549 (ATCC: HTB-122), CCRF-CEM (ATCC: CCL-119), Daudi (ATCC: CCL-213), HaCaT (Cytion: 300493), HCC38 (ATCC: CRL-2314), HCC827 (ATCC: CRL-2868), HCT15 (ATCC: CCL-225), HEL 92.1.7 (ATCC: TIB-180), Hs 352.Sk (ATCC: CRL-7250), Hs578T (ATCC: HTB-126), HT-1080 (ATCC: CCL-121), HuCC-T1 (Riken Bioresource Center: RCB1960), HuP-T3 (DSMZ: ACC 259), HuP-T4 (DSMZ: ACC 223), IM-9 (ATCC: CCL-159), JJ012 (Gift: Karina Galoian (University of Miami)), JM-1 (ATCC: CRL-10423), K-562 (ATCC: CCL-243), Kasumi-3 (ATCC: CRL-2725), KMS-12-BM (DSMZ: ACC 551), LOUCY (ATCC: CRL-2629), LoVo (ATCC: CCL-229), MCF-7 (ATCC: HTB-22), MDA-MB-231 (ATCC: HTB-26), MDA-MB-436 (ATCC: HTB-130), MDA-MB-468 (ATCC: HTB-132), MIA PaCa-2 (ATCC: CRL-1420), MM1.R (ATCC: CRL-2975), MM1.S (ATCC: CRL-2974), NALM-6 (ATCC: CRL-3273), NCI-H1299 (ATCC: CRL-5803), NCI-H1355 (ATCC: CRL-5865), NCI-H1395 (ATCC: CRL-5868), NCI-H1437 (ATCC: CRL-5872), NCI-H2122 (ATCC: CRL-5985), NCI-H2170 (ATCC: CRL-5928), NCI-H226 (ATCC: CRL-5826), NCI-H23 (ATCC: CRL-5800), NCI-H322M (NIH: NCI-60), NCI-H460 (ATCC: HTB-177), NCI-H522 (ATCC: CRL-5810), NCI-H929 (ATCC: CRL-3580), NIH 3T3 (ATCC: CRL-1658), OCI-M2 (DSMZ: ACC 619), OPM-2 (DSMZ: ACCC 50), OVCAR-3 (ATCC: HTB-161), OVCAR-4 (Gift: Phil Lorenzi MD Anderson), OVCAR-8 (Gift: Phil Lorenzi MD Anderson), Panc 10.05 (ATCC: CRL-2547), PANC-1 (ATCC: CRL-1469), Pfeiffer (ATCC: CRL-2632), PL45 (ATCC: CRL-2558), PSN1 (ATCC: CRL-3211), Raji (ATCC: CCL-86), RD (Gift: Mari Yohe NCI), RPMI-8226 (ATCC: CRM-CCL-155), RS4;11 (ATCC: CRL-1873), SK-BR-3 (ATCC: HTB-30), SK-MEL-28 (ATCC: HTB-72), SMS-CTR (Gift: Mari Yohe NCI), SNU-16 (ATCC: CRL-5974), SU-DHL-8 (ATCC: CRL-2961), SU.86.86 (ATCC: CRL-1837), SW1990 (ATCC: CRL-2172), SW403 (ATCC: CCL-230), SW480 (ATCC: CCL-228), SW579 (ATCC: HTB-107), T-47D (ATCC: HTB-133), T24 (ATCC: HTB-4), and U-937 (ATCC: CRL-1593.2) were grown in RPMI +10% FBS. U266B1 (ATCC: TIB-196) were grown in RPMI +15% FBS. ME-1 (ATCC: HB-119), MOLM-13 (DSMZ: ACC 554), AMO1 (DSMZ: ACC 538), MOLP-8 (DSMZ: ACC 569), MV4-11 (ATCC: CRL-9591), PL-21 (DSMZ: ACC 536), and L-363 (DSMZ: ACC 49) were grown in RPMI +20% FBS. […]
For orientation: Cellular ATP, detected with luciferase, serves as a proxy for viable cell number.
As to `CC[C@H](C)[C@@H]([C@@H](CC(=O)N1CCC[C@H]1[C@H](OC)[C@@H](C)C(=O)N[C@H](C)[C@@H](O)c1ccccc1)OC)N(C)C(=O)[C@@H](NC(=O)[C@@H](NC)C(C)C)C(C)C` (H-[NMeV]V[Dil][Dolaproine]-X1), the viability AUC was 816 (active).

For the molecule `CC[C@H](C)[C@@H]1NC(=O)CNC(=O)[C@H]2Cc3c([nH]c4cc(O)ccc34)S(=O)C[C@H](NC(=O)CNC1=O)C(=O)N[C@@H](CC(N)=O)C(=O)N1C[C@H](O)C[C@H]1C(=O)N[C@@H]([C@@H](C)[C@@H](O)CO)C(=O)N2` (stereo partly specified), the viability AUC is 992 (active).

In the case of `CC[C@H](C)[C@@H]([C@@H](CC(=O)N1CCC[C@H]1[C@H](OC)[C@@H](C)C(=O)N[C@@H](Cc1ccccc1)C(=O)O)OC)N(C)C(=O)[C@@H](NC(=O)[C@H](C(C)C)N(C)C)C(C)C` (NMe2Val-V[Dil][Dolaproine]F-OH), the viability AUC was 932 (active).

In the case of `COc1cc2cc(c1Cl)N(C)C(=O)C[C@H](OC(=O)[C@H](C)N(C)C(=O)CCS)[C@]1(C)OC1[C@H](C)C1C[C@@](O)(NC(=O)O1)[C@H](OC)/C=C/C=C(\C)C2` (stereo partly specified), the viability AUC is 817 (active).

On to `CC[C@H](C)[C@@H]([C@@H](CC(=O)N1CCC[C@H]1[C@H](OC)[C@@H](C)C(=O)N[C@H](C)[C@@H](O)c1ccccc1)OC)N(C)C(=O)[C@@H](NC(=O)[C@H](C(C)C)N(C)C)C(C)C`, for which the viability AUC was 699 (active).

Consider `COc1cc2cc(c1Cl)N(C)C(=O)C[C@H](OC(=O)C(C)C)[C@]1(C)O[C@H]1[C@H](C)[C@@H]1C[C@@](O)(NC(=O)O1)[C@H](OC)C=CC=C(C)C2`, for which the viability AUC is 756 (active).

On to `COc1cc2cc(C(=O)N3C[C@@H](CCl)c4c3cc(O)c3ccccc43)[nH]c2c(OC)c1OC`, for which the viability AUC is 654 (active).

On to `CC[C@H](C)[C@H](NC(=O)[C@H]1CCCCN1C)C(=O)N(C)[C@H](C[C@@H](OC(C)=O)c1nc(C(=O)N[C@@H](Cc2ccccc2)C[C@H](C)C(=O)O)cs1)C(C)C`, for which the viability AUC was 793 (active).

Turning to `COc1cccc2c1C(=O)c1c(O)c3c(c(O)c1C2=O)C[C@@](O)(C(=O)CO)CC3OC1CC(N2CCOC(OC)C2)C(O)C(C)O1` (stereo partly specified), the viability AUC is 666 (active).

Turning to `COc1cc2cc(c1Cl)N(C)C(=O)C[C@H](OC(=O)[C@H](C)N(C)C(=O)CCC(C)(C)S)[C@]1(C)OC1[C@H](C)C1C[C@@](O)(NC(=O)O1)[C@H](OC)/C=C/C=C(\C)C2` (stereo partly specified), the viability AUC was 777 (active).

Regarding `CC[C@H](C)[C@H](NC(=O)[C@H]1CCCCN1C)C(=O)N(C)[C@H](C[C@@H](OC(C)=O)c1nc(C(=O)O)cs1)C(C)C`, the viability AUC is 982 (active).
